Experimental data reported in PubChem BioAssay (Tox21).
Records with an inconclusive call do not appear. Active and inactive are the calls of the source. The call rests on the fitted dose curve; in most records, active means well fitted activation curve with a large enough effect in the signal ratio in the repeat runs (not every such curve was filed as active); inconclusive means weak or mixed curves; inactive means flat fitted curve, though single readings scatter; the % refers to the signal ratio.

assay: p53 small molecule agonists, cell-based qHTS assay (AID 1963582); conditions: HCT-116 p53RE-bla reporter, beta-lactamase FRET ratio, 16 h; series mostly up to 66 µM; activation: at the top concentration
Text: National Center for Advancing Translational Sciences [NCATS]
Division of Preclinical Innovation [DPI]
U.S. Environmental Protection Agency [EPA]
National Institutes of Environmental Health Sciences [NIEHS]
National Toxicology Program [NTP]
U.S. Food and Drug Administration [FDA]
p53, a tumor suppressor protein, is activated following cellular insult, including DNA damage and other cellular stresses. The activation of p53 regulates cell fate by inducing DNA repair, cell cycle arrest, apoptosis, or cellular senescence. The activation of p53, therefore, is a good indicator of DNA damage and other cellular stresses. […] The activation of the reporter gene under culture conditions can be detected by fluorescence intensity. This cell line was used to screen the Tox21 10K compound library in a 1536-well plate format and to identify agonists that activate the p53 signaling pathway.
Tox21 Assay Protocol Summary:
The p53RE-bla cells were dispensed at 4,000 cells/5 ul/well in 1536-well black wall/clear bottom plates using a Multidrop dispenser. After the assay plates were incubated at a 37 C/5% CO2 incubator for 5 hours, 23 nL of compounds dissolved in DMSO, positive controls or DMSO only was transferred to the assay plate by a pin tool. The plates were incubated at 37 C for 16 hours. After 1 uL of LiveBLAzerTM B/G FRET substrate was added using a Flying Reagent Dispenser, the plates were incubated at room temperature for 2 hours, and fluorescence intensity was measured by an Envision plate reader.
On the % scale 0 is the no-effect control and ±100 the full control effect; potency means the concentration at half of the fitted maximal effect.

SMILES | activation | Potency
CO/N=C(/C(=O)N[C@@H]1C(=O)N2C(C(=O)OCOC(=O)C(C)(C)C)=C(C)CS[C@H]12)c1csc(N)n1 | -2.43% [at 30.3 µM] (inactive) | –
CNCCCN1c2ccccc2CCc2ccccc21 | -3.41% [at 30.3 µM] (inactive) | –
O=C(CCCN1CCN(c2ccc(F)cc2)CC1)NC1c2ccccc2CSc2ccccc21 (stereo not given) | -7.79% [at 30.3 µM] (inactive) | –
CC(C)c1nnc2ccc(-c3ocnc3-c3cc(F)ccc3F)cn12 | -2.99% (inactive) | –
CCCCCCCOC(=O)c1ccc(O)cc1 | 10.7% (inactive) | –
CS(C)=O | -0.141% (inactive) | –
C[C@H](CS)C(=O)N1CCC[C@H]1C(=O)O | -0.731% [at 30.3 µM] (inactive) | –
CCCCCCCCCCCCCCCBr | 0.168% [at 30.3 µM] (inactive) | –
CO | 2.16% (inactive) | –
CN(C)[C@@H]1C(=O)C(C(N)=O)=C(O)[C@@]2(O)C(=O)C3=C(O)c4c(O)cccc4C[C@H]3C[C@@H]12 | -3.79% [at 30.3 µM] (inactive) | –
CC(=O)Oc1ccc(C2(c3ccc(OC(C)=O)cc3)Oc3ccccc3NC2=O)cc1 | – | 4.46 µM (active)
O=[N+]([O-])c1cccc(S(=O)(=O)O)c1 | 1.94% (inactive) | –
CCCCCCCCCCCCN1CCCCCC1=O | -7.79% (inactive) | –
CCCCCCCCCCCC(=O)OCC | 1.76% (inactive) | –
CCCC/C=C/C=C\C=O | -8.09% (inactive) | –
COc1cc2ncnc(Nc3cccc(Cl)c3)c2cc1OC | -4.37% [at 13.5 µM] (inactive) | –
O=[N+]([O-])c1ccc(Nc2ccc(Nc3ccccc3)c(S(=O)(=O)O)c2)c([N+](=O)[O-])c1 | -5.84% (inactive) | –
COc1ccccc1N1CCN(CC(O)COc2cccc3ccccc23)CC1 (stereo not given) | -2.89% [at 30.3 µM] (inactive) | –
O=C(Oc1ccccc1)c1ccc2ccccc2c1O | 0.0526% (inactive) | –
CCCCOC(=O)c1ccccc1 | 2.86% (inactive) | –

SMILES | activation | Potency
CCCCc1cc2ccccc2c(OCCN(C)C)n1 | -5.4% [at 30.3 µM] (inactive) | –
c1ccc2c(c1)ccc1c3ccccc3ccc21 | -1.71% [at 30.3 µM] (inactive) | –
COc1ccc(C(=O)/C(Br)=C\C(=O)O)cc1 | – | 32.4 µM (active)
CC(C)NCC(O)COc1ccc(CC(N)=O)cc1 (stereo not given) | -0.0028% (inactive) | –
Cc1cccc(O)c1N | -3.18% (inactive) | –
CCCCN(CCN(CCCC)C(=O)N1CCOCC1)C(=O)N1CCOCC1 | 1.99% [at 30.3 µM] (inactive) | –
CCC[Si](OC)(OC)OC | -1.94% (inactive) | –
CC(C)=CC(C)(C)C | 0.119% (inactive) | –
CCCCCCOc1cc(C)c(O)c(C)c1C | 0.296% (inactive) | –
CC(CC=O)c1ccccc1 (stereo not given) | -0.917% (inactive) | –
CC(COc1ccccc1)NN (stereo not given) | -0.511% [at 30.3 µM] (inactive) | –
CCNc1nc(NC(C)CC)nc(OC)n1 (stereo not given) | 0.27% (inactive) | –
Oc1cc2c(cc1O)[C@H]1c3ccc(O)c(O)c3OC[C@@]1(O)C2 | -6.25% (inactive) | –
OCCCCCO | -0.204% (inactive) | –
CC1(C)CC(=O)CC(C)(C)N1 | 3.28% (inactive) | –
CSc1c(Cl)c(Cl)c(Cl)c(Cl)c1Cl | 2.75% (inactive) | –
CCCCNc1cc(C(=O)O)cc(S(N)(=O)=O)c1Oc1ccccc1 | -4.26% [at 30.3 µM] (inactive) | –
C/C=C/C(=O)C1=C(C)CCCC1(C)C | 4.38% (inactive) | –
CC(C)COC(=O)c1ccc(O)cc1 | -6.5% (inactive) | –
Oc1ccc2c(c1)-c1ccccc1C2 | 2.79% (inactive) | –
